Results from PubChem BioAssay (Tox21).
Several values for one entry are separate records, joined by “and”; a condition that tells them apart may be missing. Identical values can stand only once. Results filed as inconclusive are left out. Activity calls are given as the source filed them. Unless noted, calls follow the shape of the dose curve; as a rule, active = well fitted curve in the direction sought with a large enough effect in the repeat runs; inconclusive = weak or mixed curves; inactive = no such curve, though single readings can be large; an effect the other way counts as inactive or inconclusive.

Experiments:
[1] = target: Acetylcholinesterase (Homo sapiens) (UniProt P22303); assay: Acetylcholinesterase (AChE) small molecule antagonists: enzyme-based qHTS assay (AID 1347397; calls by dose curve; also: nearly all actives have a fitted effect of over 55% in size); details: Potency: AChE enzyme activity inhibition; outcome: AChE enzyme activity inhibition
In short: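 Enzyme inhibition was scored from DTNB-detected thiocholine formed by recombinant human AChE acting on acetylthiocholine. The 30 min compound preincubation and 10 min substrate reaction were both run at room temperature, with DMSO as vehicle control.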

[2] = target: Acetylcholinesterase (Homo sapiens) (UniProt P22303); assay: Acetylcholinesterase (AChE) small molecule antagonists: fluorescence cell-based qHTS assay (AID 1347398; calls by dose curve; also: nearly all actives have a fitted effect of over 50% in size); details: Potency: AChE activity; outcome: AChE activity
In short: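 Endogenous acetylcholinesterase of SH-SY5Y neuroblastoma cells is measured in situ. After overnight attachment and 30 min compound exposure, cells receive acetylthiocholine and Thiolite Green; fluorescence is read after 40 min at room temperature.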

[3] = target: Acetylcholinesterase (Homo sapiens) (UniProt P22303); assay: Acetylcholinesterase (AChE) small molecule antagonists: enzyme-based qHTS assay with human liver microsomes (AID 1347399; calls by dose curve; also: nearly all actives have a fitted effect of over 60% in size); details: Potency: qHTS inhibition; outcome: qHTS inhibition
In short: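 Recombinant human AChE (50 mU/mL in the enzyme mix) and human liver microsomes (0.25 mg/mL final) were preincubated with compound and NADPH (0.25 mg/mL final) for 30 min at 37 C. Acetylthiocholine/DTNB was then added; thiocholine was read colorimetrically after 10 min at room temperature.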

[4] = target: Cytochrome P450 2D6 (Homo sapiens) (UniProt P10635); assay: Cytochrome P450 Family 2 Subfamily D Member 6 (CYP2D6) small molecule antagonists: luciferase reporter qHTS assay (AID 1671196); also: nearly all actives have a fitted effect of over 50% in size; also: potency is read from the fitted curve at half-maximal effect; as to activity change, negative = inhibition: series mostly up to about 120 µM
In short: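 Read-out is luminescence from luciferin formed by CYP2D6 turnover of a proluciferin substrate, recorded as relative luminescence units. Reactions ran 1 h at room temperature after NADPH regeneration solution was added.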

[5] = target: Cytochrome P450 2C19 (Homo sapiens) (UniProt P33261); assay: Cytochrome P450 Family 2 Subfamily C Member 19 (CYP2C19) small molecule antagonists: luciferase reporter qHTS assay (AID 1671197); also: nearly all actives have a fitted effect of over 65% in size; also: potency is read from the fitted curve at half-maximal effect; as to activity change, negative = inhibition: series mostly up to about 120 µM
In short: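 Enzyme-substrate mix with proluciferin substrate (P450-Glo CYP2C19 system) preincubated with compounds 10 min at room temperature; NADPH regeneration solution added, 37C for 1 h; detection reagent stops reaction, luminescence read after 20 min. Ketoconazole positive control.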

[6] = target: Cytochrome P450 2C9 (Homo sapiens) (UniProt P11712); assay: Cytochrome P450 Family 2 Subfamily C Member 9 (CYP2C9) small molecule antagonists: luciferase reporter qHTS assay (AID 1671198); also: nearly all actives have a fitted effect of over 50% in size; also: potency is read from the fitted curve at half-maximal effect; as to activity change, negative = inhibition: series mostly up to about 120 µM
In short: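 P450-Glo proluciferin substrate with CYP2C9 enzyme; 10 min RT preincubation, then NADPH regeneration 1 h at 37C; luciferin detection reagent 20 min RT, luminescence in relative luminescence units.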

[7] = target: Voltage-gated inwardly rectifying potassium channel KCNH2 (Homo sapiens) (UniProt Q12809); assay: Human Ether-a-go-go-Related Gene (hERG) channel small molecule antagonists: fluorescence cell-based qHTS assay (AID 1671200);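 also: hERG-expressing U2OS cells given a thallium stimulus after FluxOR II dye loading; series mostly up to about 77 µM; nearly all actives have a fitted effect of over 50% in size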
In short: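 In this thallium-flux screen, overnight-cultured U2OS cells bearing the channel are dye-loaded in darkness for an hour, rested 10 min at room temperature, and then monitored kinetically at 480/540 nm for two minutes post-stimulus.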

[8] = target: Cytochrome P450 3A4 (Homo sapiens) (UniProt P08684); assay: Cytochrome P450 Family 3 Subfamily A Member 4 (CYP3A4) small molecule antagonists: luciferase reporter qHTS assay (AID 1671201); also: nearly all actives have a fitted effect of over 50% in size; also: potency is read from the fitted curve at half-maximal effect; as to activity change, negative = inhibition: series mostly up to about 120 µM
In short: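 CYP3A4 activity was followed with a P450-Glo proluciferin substrate. Test compounds in DMSO were preincubated 10 min; NADPH regeneration then ran 1 h, and light output was read 20 min after detection reagent.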

[9] = target: Cytochrome P450 1A2 (Homo sapiens) (UniProt P05177); assay: Cytochrome P450 Family 1 Subfamily A Member 2 (CYP1A2) small molecule antagonists: luciferase reporter qHTS assay (AID 1671199); also: nearly all actives have a fitted effect of over 50% in size; also: potency is read from the fitted curve at half-maximal effect; as to activity change, negative = inhibition: series mostly up to about 120 µM
In short: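 P450-Glo CYP1A2, 1536-well qHTS: enzyme/proluciferin substrate + cpd (DMSO), 10 min RT; NADPH regen, 1 h RT; detection reagent, 20 min; luminescence, RLU.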
% is scaled to controls: 0 for no effect and ±100 for the full control effect.

Sequence of Voltage-gated inwardly rectifying potassium channel KCNH2 (Homo sapiens) (Q12809 whole entry, looked up): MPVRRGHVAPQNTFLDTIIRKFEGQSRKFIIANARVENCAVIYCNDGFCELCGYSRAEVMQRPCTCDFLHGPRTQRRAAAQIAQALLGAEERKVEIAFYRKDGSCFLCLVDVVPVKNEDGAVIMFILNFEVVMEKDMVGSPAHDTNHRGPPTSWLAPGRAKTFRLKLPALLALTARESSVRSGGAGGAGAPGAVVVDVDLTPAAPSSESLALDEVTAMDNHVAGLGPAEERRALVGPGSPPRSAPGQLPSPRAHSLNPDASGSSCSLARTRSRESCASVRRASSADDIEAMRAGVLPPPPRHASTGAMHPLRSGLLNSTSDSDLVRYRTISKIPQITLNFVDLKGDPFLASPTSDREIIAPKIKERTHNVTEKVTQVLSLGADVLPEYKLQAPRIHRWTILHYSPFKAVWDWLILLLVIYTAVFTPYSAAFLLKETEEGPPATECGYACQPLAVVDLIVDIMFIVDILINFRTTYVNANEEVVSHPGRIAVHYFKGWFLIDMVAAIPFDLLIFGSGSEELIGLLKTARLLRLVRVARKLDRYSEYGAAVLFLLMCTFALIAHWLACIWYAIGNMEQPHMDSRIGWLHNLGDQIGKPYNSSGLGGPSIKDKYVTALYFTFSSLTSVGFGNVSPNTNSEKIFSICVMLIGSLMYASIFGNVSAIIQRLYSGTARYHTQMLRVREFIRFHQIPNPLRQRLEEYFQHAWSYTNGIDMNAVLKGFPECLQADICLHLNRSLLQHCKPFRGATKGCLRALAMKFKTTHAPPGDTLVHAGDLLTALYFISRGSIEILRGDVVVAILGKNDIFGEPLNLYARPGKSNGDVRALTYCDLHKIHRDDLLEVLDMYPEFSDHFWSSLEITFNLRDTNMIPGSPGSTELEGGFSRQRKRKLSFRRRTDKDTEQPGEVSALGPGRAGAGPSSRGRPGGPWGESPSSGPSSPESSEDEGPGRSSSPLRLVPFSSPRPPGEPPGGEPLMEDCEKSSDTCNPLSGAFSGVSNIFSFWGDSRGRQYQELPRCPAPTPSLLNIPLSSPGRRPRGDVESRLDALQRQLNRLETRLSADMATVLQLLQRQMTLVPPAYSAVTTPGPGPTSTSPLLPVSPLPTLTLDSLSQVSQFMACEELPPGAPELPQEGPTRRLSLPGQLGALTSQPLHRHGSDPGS
Sequence of Cytochrome P450 2D6 (Homo sapiens) (P10635 whole entry, looked up): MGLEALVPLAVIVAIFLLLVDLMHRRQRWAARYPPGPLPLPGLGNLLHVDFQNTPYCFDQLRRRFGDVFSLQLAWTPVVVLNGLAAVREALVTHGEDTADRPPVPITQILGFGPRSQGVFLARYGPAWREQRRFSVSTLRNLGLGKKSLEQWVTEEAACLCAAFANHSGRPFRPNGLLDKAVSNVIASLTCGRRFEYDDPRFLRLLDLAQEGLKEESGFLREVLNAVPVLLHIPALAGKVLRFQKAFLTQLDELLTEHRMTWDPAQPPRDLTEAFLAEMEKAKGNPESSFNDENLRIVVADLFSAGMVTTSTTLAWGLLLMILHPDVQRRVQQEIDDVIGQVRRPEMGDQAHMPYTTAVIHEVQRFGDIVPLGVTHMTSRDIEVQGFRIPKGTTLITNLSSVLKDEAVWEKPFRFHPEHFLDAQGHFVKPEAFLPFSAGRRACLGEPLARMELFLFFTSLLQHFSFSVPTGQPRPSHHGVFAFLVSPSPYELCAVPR
Sequence of Cytochrome P450 1A2 (Homo sapiens) (P05177 whole entry, looked up): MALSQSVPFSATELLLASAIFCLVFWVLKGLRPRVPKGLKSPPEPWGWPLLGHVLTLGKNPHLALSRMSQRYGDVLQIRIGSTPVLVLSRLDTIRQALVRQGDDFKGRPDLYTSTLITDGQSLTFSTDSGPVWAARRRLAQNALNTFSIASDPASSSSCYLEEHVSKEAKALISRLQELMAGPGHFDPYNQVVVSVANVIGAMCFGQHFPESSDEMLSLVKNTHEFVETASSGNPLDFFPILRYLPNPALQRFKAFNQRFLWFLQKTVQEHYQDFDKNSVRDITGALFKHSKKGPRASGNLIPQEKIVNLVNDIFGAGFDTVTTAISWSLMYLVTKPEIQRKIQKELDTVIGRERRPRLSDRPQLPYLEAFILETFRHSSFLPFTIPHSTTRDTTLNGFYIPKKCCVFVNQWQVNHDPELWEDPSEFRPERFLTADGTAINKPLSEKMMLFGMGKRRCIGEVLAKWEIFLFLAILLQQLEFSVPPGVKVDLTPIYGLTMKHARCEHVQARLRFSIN
Sequence of Acetylcholinesterase (Homo sapiens) (P22303 whole entry, looked up): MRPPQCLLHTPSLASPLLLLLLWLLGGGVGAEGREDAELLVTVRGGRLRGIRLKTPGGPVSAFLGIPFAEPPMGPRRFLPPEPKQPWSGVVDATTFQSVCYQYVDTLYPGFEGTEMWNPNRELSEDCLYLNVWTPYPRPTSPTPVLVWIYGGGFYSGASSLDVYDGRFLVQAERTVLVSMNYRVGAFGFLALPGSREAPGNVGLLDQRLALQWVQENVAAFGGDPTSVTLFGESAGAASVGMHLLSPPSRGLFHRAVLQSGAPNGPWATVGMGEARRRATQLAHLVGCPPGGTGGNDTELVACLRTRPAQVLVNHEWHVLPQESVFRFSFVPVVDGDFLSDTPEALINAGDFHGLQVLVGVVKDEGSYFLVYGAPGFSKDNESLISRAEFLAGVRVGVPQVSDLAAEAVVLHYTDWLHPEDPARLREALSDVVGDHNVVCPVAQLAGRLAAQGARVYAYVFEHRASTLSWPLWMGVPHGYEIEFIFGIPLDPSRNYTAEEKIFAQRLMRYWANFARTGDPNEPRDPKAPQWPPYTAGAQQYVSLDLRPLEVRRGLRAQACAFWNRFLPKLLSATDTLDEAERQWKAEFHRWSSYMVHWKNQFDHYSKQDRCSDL
Sequence of Cytochrome P450 2C9 (Homo sapiens) (P11712 whole entry, looked up): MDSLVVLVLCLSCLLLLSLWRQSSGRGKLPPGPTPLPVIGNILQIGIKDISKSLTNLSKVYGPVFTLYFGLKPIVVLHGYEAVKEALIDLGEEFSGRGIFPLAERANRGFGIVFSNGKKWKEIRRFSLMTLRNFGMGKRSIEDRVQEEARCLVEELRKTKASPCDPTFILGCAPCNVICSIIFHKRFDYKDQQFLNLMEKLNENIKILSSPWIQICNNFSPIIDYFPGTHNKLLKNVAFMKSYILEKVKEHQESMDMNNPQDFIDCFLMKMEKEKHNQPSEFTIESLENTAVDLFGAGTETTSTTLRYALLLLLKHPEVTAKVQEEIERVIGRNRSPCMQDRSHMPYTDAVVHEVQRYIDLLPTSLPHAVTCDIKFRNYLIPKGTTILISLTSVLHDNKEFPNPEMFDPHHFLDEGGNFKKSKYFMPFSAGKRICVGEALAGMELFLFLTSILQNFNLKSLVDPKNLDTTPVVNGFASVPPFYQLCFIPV
Sequence of Cytochrome P450 3A4 (Homo sapiens) (P08684 whole entry, looked up): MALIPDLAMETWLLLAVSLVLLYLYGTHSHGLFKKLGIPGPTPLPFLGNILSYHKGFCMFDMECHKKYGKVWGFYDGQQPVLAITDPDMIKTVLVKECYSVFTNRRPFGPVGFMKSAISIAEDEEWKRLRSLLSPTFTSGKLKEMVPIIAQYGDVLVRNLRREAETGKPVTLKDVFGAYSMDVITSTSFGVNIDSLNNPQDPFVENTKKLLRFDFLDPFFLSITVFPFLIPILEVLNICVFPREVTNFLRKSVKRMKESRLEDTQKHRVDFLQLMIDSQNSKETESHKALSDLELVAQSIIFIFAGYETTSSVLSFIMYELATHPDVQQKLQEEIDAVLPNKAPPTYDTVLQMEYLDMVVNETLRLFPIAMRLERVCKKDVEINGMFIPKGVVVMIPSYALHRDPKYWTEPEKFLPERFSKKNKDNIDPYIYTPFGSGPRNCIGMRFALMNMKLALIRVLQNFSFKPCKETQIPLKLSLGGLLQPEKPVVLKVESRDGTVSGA
Sequence of Cytochrome P450 2C19 (Homo sapiens) (P33261 whole entry, looked up): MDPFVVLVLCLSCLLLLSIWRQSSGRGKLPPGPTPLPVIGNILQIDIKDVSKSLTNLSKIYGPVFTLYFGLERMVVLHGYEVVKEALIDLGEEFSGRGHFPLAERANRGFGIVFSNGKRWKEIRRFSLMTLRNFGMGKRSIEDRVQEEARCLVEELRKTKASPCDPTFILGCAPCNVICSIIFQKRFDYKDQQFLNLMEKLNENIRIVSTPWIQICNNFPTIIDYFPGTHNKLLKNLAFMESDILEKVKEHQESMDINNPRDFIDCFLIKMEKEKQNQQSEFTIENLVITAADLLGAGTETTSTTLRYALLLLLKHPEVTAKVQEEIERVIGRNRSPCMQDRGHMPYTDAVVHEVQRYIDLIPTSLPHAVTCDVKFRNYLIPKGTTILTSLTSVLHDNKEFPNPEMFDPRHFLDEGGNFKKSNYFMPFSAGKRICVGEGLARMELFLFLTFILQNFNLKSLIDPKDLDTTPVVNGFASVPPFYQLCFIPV

CCOC(=O)N(C)N=O
inactive: Potency [1] | Potency [2] | Potency [3] | Potency [4] | Potency [5] | Potency [6] | Potency [7]

CCCCOC(C)=O
inactive: Potency [1] | Potency [2] | Potency [3] | Potency [4] | Potency [5] | Potency [6] | Potency [7] | Potency [8]

C=CC1(C)OC(=O)N(c2cc(Cl)cc(Cl)c2)C1=O (configuration not stated)
active: Potency [5] 7.92 µM and 12.6 µM | Potency [9] 5.61 µM and 6.33 µM
inactive: Potency [1] | Potency [2] | Potency [3] | Potency [4] | Potency [6]

OP(O)c1ccccc1
inactive: Potency [1] | Potency [2] | Potency [3] | Potency [4] | Potency [5] | Potency [6] | Potency [9] | Potency [7] | Potency [8]

CC(C)(C)C(=O)C(Cl)Cl
inactive: Potency [1] | Potency [2] | Potency [3] | Potency [4] | Potency [5] | Potency [6]

O=C/C=C/c1ccco1
inactive: Potency [1] | Potency [2] | Potency [3] | Potency [4] | Potency [5] | Potency [6] | Potency [9] | Potency [7] | Potency [8]

CCCC[N+](=O)[O-]
inactive: Potency [1] | Potency [2] | Potency [3] | Potency [4] | Potency [5] | Potency [6] | Potency [9] | Potency [7] | Potency [8]

BrCC1CO1 (configuration not stated)
inactive: Potency [1] | Potency [2] | Potency [3] | Potency [4] | Potency [5] | Potency [6] | Potency [9] | Potency [8]

CC(C)(N)Cc1ccc(Cl)cc1
active: Potency [4] 3.09 µM | Potency [9] 24.5 µM
inactive: Potency [1] | Potency [2] | Potency [3] | Potency [5] | Potency [6] | Potency [7] | Potency [8]

O=C(CCl)NCO
inactive: Potency [1] | Potency [2] | Potency [3] | Potency [4] | Potency [5] | Potency [6] | Potency [9] | Potency [7] | Potency [8]

CC(C)c1ccc(O)cc1
inactive: Potency [1] | Potency [2] | Potency [3] | Potency [4] | Potency [5] | Potency [7] | Potency [8]
active: Potency [9] 22.4 µM

COc1ccccc1OC
active: Potency [5] 79.6 µM
inactive: Potency [1] | Potency [2] | Potency [3] | Potency [4] | Potency [9] | Potency [8]

[P]#[In]
inactive: Potency [1] | Potency [2] | Potency [3] | Potency [4] | Potency [6] | Potency [9] | Potency [7]

CC(C)(C1CCC(O)CC1)C1CCC(O)CC1 (configuration not stated)
inactive: Potency [1] | Potency [2] | Potency [3] | Potency [4] | Potency [9] | Potency [7] | Potency [8]
active: Potency [5] 71 µM

ClCOCCl
inactive: Potency [1] | Potency [2] | Potency [3] | Potency [4] | Potency [5] | Potency [8]

C=CCCC#N
active: Potency [4] 38.9 µM | Potency [5] 61.7 µM
inactive: Potency [1] | Potency [2] | Potency [3] | Potency [6] | Potency [8]

CC(O)CCl (configuration not stated)
inactive: Potency [1] | Potency [2] | Potency [3] | Potency [4] | Potency [5] | Potency [6] | Potency [8]

O=C(O)C(F)(F)C(F)(F)C(F)(F)C(F)(F)C(F)(F)C(F)(F)F
inactive: Potency [1] | Potency [2] | Potency [3] | Potency [4] | Potency [5] | Potency [7] | Potency [8]
active: Potency [6] 6.33 µM

C=C1CC[C@@]2(O)[C@H]3Cc4ccc(O)c5c4[C@@]2(CCN3CC2CC2)[C@H]1O5
active: Potency [4] 2.19 µM
inactive: Potency [1] | Potency [2] | Potency [3] | Potency [6] | Potency [9] | Potency [7] | Potency [8]

CC[C@H](N)c1ccccc1
active: Potency [4] 35.6 µM | Potency [5] 63.3 µM | Potency [8] 31.7 µM
inactive: Potency [1] | Potency [2] | Potency [3] | Potency [7]

C=CC(=O)OCCN(C)C
inactive: Potency [1] | Potency [2] | Potency [3] | Potency [4] | Potency [6] | Potency [9] | Potency [7]

CN(C)C(=O)Oc1cc(OC(=O)N(C)C)cc(C(O)CNC(C)(C)C)c1 (configuration not stated)
inactive: Potency [1] | Potency [2] | Potency [3] | Potency [5] | Potency [9] | Potency [8]
active: Potency [4] 4.9 µM

CCCOc1nn(C(=O)NS(=O)(=O)c2ccccc2C(=O)OC)c(=O)n1C
inactive: Potency [1] | Potency [2] | Potency [3] | Potency [4] | Potency [5] | Potency [9] | Potency [7] | Potency [8]

CON(C)C(=O)Nc1ccc(Br)cc1
inactive: Potency [1] | Potency [2] | Potency [3] | Potency [4] | Potency [7] | Potency [8]
active: Potency [5] 35.6 µM | Potency [9] 5.64 µM

ClCCCCl
inactive: Potency [1] | Potency [2] | Potency [3] | Potency [4] | Potency [6] | Potency [7] | Potency [8]
active: Potency [9] 23.9 µM

CC(C)(O)C(Cl)(Cl)Cl
inactive: Potency [1] | Potency [2] | Potency [3] | Potency [4] | Potency [5] | Potency [9] | Potency [7]

Cc1ccc2c(c1)C1CN(C)CCC1N2 (configuration not stated)
active: Potency [4] 4.25 µM
inactive: activity change, negative = inhibition [1] 0.554% [at 23.6 µM] | activity change, negative = inhibition [2] -10.6% [at 23.8 µM] | activity change, negative = inhibition [3] -0.336% [at 23.6 µM] | activity change, negative = inhibition [5] -12.5% [at 23.6 µM] | activity change, negative = inhibition [6] 0.693% [at 23.6 µM] | activity change, negative = inhibition [7] -9.94% [at 15.8 µM] | activity change, negative = inhibition [8] 8.41% [at 23.6 µM]
